pS6 MEF inh – reduces mTORC1 signaling in Tsc2 and p53 null MEF cells | Potency, µM (series often up to 38.3 µM), for inactives: at the top dose activity change, negative = inhibition, actives largely listed as inhibitors | Tsc2-/- p53-/- MEF, phospho-rpS6 immunofluorescence/PI, 24 h | 44,000 compounds, 0.78% hits;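 note: plate controls were DMSO for no effect and rapamycin for full effect; nearly all actives have a fitted effect of over 50% in size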
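Tsc2-/-, p53-/- mouse embryonic fibroblasts (empty-vector line) exposed to compound 24 hrs at 37 C, fixed, immunostained for phospho-rpS6 and counterstained with propidium iodide. Acumen laser scanning gives % positive cells from Alexa 488/PI ratio, thresholded using 7.5 nM rapamycin; PI count gives viability.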
OvCa metastasis – inhibitors of ovarian cancer cell adhesion and invasion in omental model; Potency, µM (titrated, usually from 45.8 µM), inactives show at the highest dose activity change, negative = inhibition, usual class: inhibitors; SKOV3ip1-GFP adhesion/invasion on 3D omental model, fluorescence; AID 1963576; 46,000 compounds, 0.1% hits;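 note: plate controls were DMSO wells for no effect and tomatine positive control wells for full effect; nearly all actives have a fitted effect of over 65% in size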
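Adhesion/invasion was scored as fixed GFP-labeled SKOV3ip1 cell counts (488/509 nm), normalized to DMSO and tomatine controls. Cancer cells in serum-free medium, with four compound doses (0.36-46 umol/L), sat 2 hr at RT then 16 hr at 37 C on a 48 hr fibroblast/mesothelial/ECM culture.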
PMP22 txn prim – modulates PMP22 transcription in S16 Schwann cells; S16 Pmp22-F2sN Schwann cells, FLuc/NLuc coincidence luminescence, 24 h; Potency, µM (doses to about 57.5 µM), for inactives: at the highest dose activity change, negative = inhibition, usual class: inhibitors; 43,000 compounds, 2% hits; active = clear falling dose curves in both reporters; inconclusive = both reporters move, but less clearly or upward; inactive = either reporter flat; the % is the NLuc reporter signal
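S16 Schwann cells carrying FLuc/NLuc coincidence reporter in the Pmp22 3' UTR treated with compound 24 h at 37C; FLuc then NLuc luminescence read sequentially by dual-luciferase reagents.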
p53null 39C kill – kills p53 null cells at the nonpermissive temperature. H1299 p53-null (neo) cells, 39C, ATPlite viability, 24 h. Potency, µM (doses to about 46.1 µM), inactives show top-dose activity, negative = cell killing, usual class: cytotoxic. 55,000 compounds, 0.97% hits;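 note: 0% = DMSO only and -100% = full killing by 100 µM tamoxifen; nearly all actives have a fitted effect of over 50% in size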
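Temperature-shift cytotoxicity format: compound titrations on p53-null or A138V-expressing H1299 cells held 24 hr at 39C, cell ATP then measured, AC50 from Hill model.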
S16 viability – cytotoxicity in S16 Pmp22-F2sN Schwann cells. Potency, µM (highest dose often 57.5 µM), for the others: top-dose activity change, negative = cytotoxicity, most hits filed as cytotoxic. 43,000 compounds, 0.48% hits. S16 Pmp22-F2sN Schwann cells (luciferase reporters placed in the Pmp22 gene) viability, CellTiter-Glo, 24 h; note: nearly all actives have a fitted effect of over 65% in size
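Seed 500-1,000 S16 Pmp22-F2sN cells per well in phenol-red-free DMEM with 10% heat-inactivated FBS; pin-add 23 nL compound; incubate 24 h at 37C; add CellTiter-Glo, wait 15 min protected from light; read luminescence.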
p53null 32C kill – p53 null cell cytotoxicity, permissive temperature. Potency, µM (titrated, usually from 46.1 µM), for inactives: top-dose activity change, negative = cytotoxicity, most hits filed as cytotoxic. AID 903. H1299-neo p53 null cells, ATP luminescence, 24 h, 32C. 55,000 compounds, 0.62% hits;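 note: 0% = DMSO only and -100% = full killing by 100 µM tamoxifen; nearly all actives have a fitted effect of over 55% in size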
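Cytotoxicity: H1299-neo (no p53), 32C, 24 h treatment. Concentrations up to 46 uM. Readout cellular ATP, luminescence. Normalization to DMSO basal and tamoxifen 100 uM maximal kill.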
* marks the source's active call; other numbers are inactive results; i = inactive; ? = inconclusive; / = no result shown. A selection: hits, their analogues and other compounds. The true share with any hit is near 3%. Unless noted, calls come from the whole dose curve; as a rule, active = well fitted curve in the direction sought with a large enough effect; inconclusive = small, poorly fitted or top-dose-only effect, or another doubt; inactive = no such curve, though single readings can be large; an effect the other way counts as inactive or inconclusive. Unless noted, % is set by controls: 0 for no effect and ±100 for the full control effect; potency is the fitted concentration of half-maximal effect.

SMILES	pS6 MEF inh	OvCa metastasis	PMP22 txn prim	p53null 39C kill	S16 viability	p53null 32C kill
C[C@@]1(c2cc(-c3cncnc3)c(F)cc2F)CCSC(N)=N1	/	11.3%	/	/	/	/
COc1ccc(OC)c(NC(=O)c2nc(S(=O)(=O)Cc3ccc(F)cc3)ncc2Cl)c1	2.93µM*	6.31µM*	?	25.1µM*	4.47µM*	?
Cc1ccc(C(=O)Nc2cc3cc(Cl)ccc3oc2=O)cc1	5.3%	i	6.5µM*	-24.6%	-6.2%	12.5%
Cc1csc2nc(-c3cccc(NC(=O)c4ccccc4F)c3)cn12	0.6%	i	?	11.2µM*	?	?
CCOC(=O)c1ccc(NC(=O)c2nsc3ccccc23)cc1	-3.9%	-6.9%	-15.6%	10µM*	?	7.94µM*
O=S(=O)(c1cccc(C(F)(F)F)c1)n1c(/C=C/c2ccccc2)nc2ccccc21	-0.9%	-16.0%	?	?	?	15.8µM*
CCCCNC(=O)c1nn(-c2ccc(C)cc2)c(=O)c2c1c1ccccc1n2C	0.7%	6.5%	-20.5%	-20.9%	15.8µM*	-5.3%
Cc1[nH]c(C=C2C(=O)Nc3ccc(S(=O)(=O)Cc4c(Cl)cccc4Cl)cc32)c(C)c1C(=O)N1CCC[C@H]1CN1CCCC1	/	5.3%	/	/	/	/
Cc1ccc(S(=O)(=O)c2nnn3c2nc(N2CCCC2)c2sccc23)cc1	-3.5%	-3.4%	?	-7.1%	3.3%	-3.5%
CC1=C(C(=O)Nc2cc3cn[nH]c3cc2F)C(c2ccc(C(F)(F)F)cc2)CC(=O)N1 (stereo unspecified)	/	5.3%	/	/	/	/
Cc1ccc(-n2[nH]c(C)c(N=Nc3cccc(-c4cccc(C(=O)O)c4)c3O)c2=O)cc1C	/	-7.5%	/	/	/	/
CCOc1ccc(C2CC(=O)c3c([nH]c(C(=O)OCCOc4ccccc4)c3C)C2)cc1 (stereo unspecified)	-10.4%	-11.5%	?	?	28.2µM*	-23.1%
Cc1ccc(/C=C/c2nc3ccccc3[nH]2)cc1	14.1%	?	?	1.58µM*	15.8µM*	0.398µM*
COc1cc(Nc2c(C#N)cnc3cc(OCCCN4CCN(C)CC4)c(OC)cc23)c(Cl)cc1Cl	/	7.3%	/	/	/	/
CCCCC(F)(F)[C@@]1(O)CC[C@H]2[C@H](CC(=O)[C@@H]2CCCCCCC(=O)O)O1	/	9.6%	/	/	/	/
CCCCN1C(C(=O)c2ccccc2)=C(OC(=O)CC)c2ccccc2S1(=O)=O	?	-19.7%	?	?	-27.6%	12.6µM*
COc1cccc(NC(=O)Nc2cc(-c3cn4cccnc4n3)ccc2C)c1	4.0%	0.4%	?	?	8.8%	-10.1%
c1ccc2c(-c3cnn4cc(-c5ccc(N6CCNCC6)cc5)cnc34)ccnc2c1	/	23.5µM*	/	/	/	/
Nc1c(C(=O)Nc2ccc(C(=O)O)cc2)sc2nc3c(cc12)CCCC3	-5.9%	7.8%	10.7%	?	2.7%	?
CCCCN(C)CCCNC(=O)Cn1ncc2c3ccccc3n(Cc3cc(C)ccc3C)c2c1=O	-5.5%	?	?	10µM*	?	-3.3%
Cn1c(=O)oc2cc(S(=O)(=O)N3CCCC(C(=O)N4CCN(c5ccccc5F)CC4)C3)ccc21 (stereo unspecified)	-6.3%	9.2%	?	-2.2%	-0.7%	-4.7%
COC(=O)c1ccc(NC(=O)CN2CCN(c3ccc(Cl)cc3)CC2)cc1	0.0%	2.8%	9.1%	-7.6%	3.3%	-3.0%
CCOC(=O)c1c(C)oc2nc(C)nc(NCCc3ccc(Cl)cc3)c12	?	9.8%	-35.1%	-2.6%	13.6%	0.1%
CCC1=Nc2cc(C(=O)NC3CCC(C)CC3)ccc2Sc2ccc(C)cc21 (stereo unspecified)	?	2.6%	5.66µM*	20.1%	-2.8%	21.8%
COCCNC(=O)c1nn(-c2ccc(C)cc2)c(=O)c2c1c1ccccc1n2C	1.7%	2.7%	?	0.9%	?	8.1%
SMILES	pS6 MEF inh	OvCa metastasis	PMP22 txn prim	p53null 39C kill	S16 viability	p53null 32C kill
COc1ccc(C(=O)Nc2nc3ccc(S(C)(=O)=O)cc3s2)cc1	/	/	/	-10.8%	/	-1.4%
CC(=O)[C@]1(O)Cc2c(O)c3c(c(O)c2[C@@H](O[C@H]2C[C@H](N)[C@@H](O)[C@H](C)O2)C1)C(=O)c1ccccc1C3=O	/	4.7%	/	/	/	/
CCOc1ccc(/C=C/c2nc3ccccc3n2S(=O)(=O)c2ccc(Br)cc2)cc1	-1.9%	-5.7%	-0.8%	7.94µM*	-6.7%	12.6µM*
Cc1ccc(C)c(-c2nnc(NC(=O)c3ccc4c(c3)OCCO4)o2)c1	0.1%	i	?	7.94µM*	?	-11.7%
CCOc1ccc(-c2oc3ccc(C)cc3c(=O)c2O)cc1	7.6%	-2.0%	7.2%	-26.3%	-2.4%	-8.7%
CC(C)(C)Cn1c(N)nc2ccc(-c3[nH]c(C(C)(C)C)nc3-c3ccc(F)cc3)nc21	/	2.8%	/	/	/	/
COc1ccc(CNC(=O)C2CCN(c3nc4ccc(C)cc4[nH]3)CC2)cc1	13.1µM*	-4.9%	-2.1%	-4.9%	0.1%	3.5%
CCCN(C(=O)c1cc2c(s1)-c1c(C)cccc1OC2)c1ccc(OCC)cc1	-0.4%	0.2%	-10.4%	2.6%	6.7%	?
COc1ccc(/C=C\c2onc(C)c2S(=O)(=O)N2CCC(C(=O)Nc3ccc(Cl)cc3)CC2)cc1	-10.5%	4.4%	-6.5%	10µM*	13.3%	-5.4%
O=C(CSc1nnc(-c2ccccc2Cl)o1)Nc1ccc2c(c1)OCCO2	/	/	/	-8.1%	/	-6.6%
CC(=O)Nc1ccc(NC(=O)c2nc(S(=O)(=O)Cc3ccc(F)cc3)ncc2Cl)cc1	5.21µM*	3.16µM*	1.89µM*	-27.8%	3.55µM*	-10.9%
CCOc1cc(C(c2c(C)[nH]n(-c3ccccc3)c2=O)c2c(C)[nH]n(-c3ccccc3)c2=O)ccc1O	6.8%	?	9.46µM*	-12.3%	-3.3%	3.8%
COC(=O)c1c(SCC(=O)Nc2cc(OC)cc(OC)c2)[nH]c2ccc(C)cc2c1=O	-10.6%	-0.9%	-6.0%	3.16µM*	?	?
Cc1ccccc1OCC(O)Cn1c(=N)n(CCN2CCCCC2)c2ccccc21 (stereo unspecified)	10.4µM*	?	?	20µM*	?	-4.0%

Assay outcomes deposited in PubChem BioAssay by National Center for Advancing Translational Sciences (NCATS).
